In PubChem BioAssay (Tox21):
The source holds several records for some structures; these can differ, active in one and inactive in another. The source made the active and inactive calls. Calls come from the whole dose curve.

biological target: Androgen receptor (Homo sapiens) (UniProt P10275); assay: qHTS assay to identify small molecule agonists of the androgen receptor (AR) signaling pathway in the presence of an antagonist (AID 1259381); details: MDA-kb2 MMTV-luciferase, AR agonist + nilutamide, 16 h; series mostly up to 92.4 µM; activation: at the top concentration; note: nearly all actives have a fitted effect of over 15% in size
Excerpt: National Center for Advancing Translational Sciences [NCATS] NIH Chemical Genomics Center [NCGC] U.S. Environmental Protection Agency [EPA] National Institutes of Environmental Health Sciences [NIEHS] National Toxicology Program [NTP] Assay overview: Androgen receptor (AR) is an important member of nuclear receptor family. Its signaling plays a critical role in AR-dependent prostate cancer and other androgen related diseases. Considerable attention has been given in the past decades to develop methods to study and screen for the environmental chemicals that have the potential to interfere with metabolic homeostasis, reproduction, developmental and behavioral functions. Therefore AR binding assay for screening against androgen agonists and antagonists can be used to identify potential endocrine disruptors. MDA-kb2 cells (from ATCC, deposited by Wilson et al.) are human breast carcinoma cells that were stably transfected with a luciferase reporter gene under control of the MMTV promoter that contains response elements for both androgen receptor (AR) and glucocorticoid receptor (GR). This particular screening for measuring luciferase reporter gene activity using MDA-kb2 cells against Tox21 10K library compounds is a confirmation study on agonist mode screening in the presence of AR-antagonist compound (Nilutamide) at 3.0uM final concentration.
Assay Protocol Summary: MDA-kb2 cells (cells cultured without CO2) were dispensed at 3,000 cells/well in 4uL of culture medium into white wall/solid-bottom 1536-well plates (Corning Life Sciences, Corning, NY) using a Multidrop Combi (Thermo Fisher Scientific Inc., Waltham, MA) dispenser. The assay plates were incubated at 37C and 0% CO2 for 5hr. One uL of 3.0uM (final concentration) Nilutamide or assay buffer was added using two separate tips of Flying Reagent Dispenser (FRD, Aurora Discovery, San Diego, CA). Then 23nL of compounds dissolved in DMSO at 15 concentrations and positive controls were transferred to the assay plates using a Pintool station (Wako, San Diego, CA). The assay plates were incubated at 37C and 0% CO2 for 16hr. For luciferase read, 4uL/well ONE-Glo reagent (Promega Corporation, Madison, WI) was added to each well of the assay plates using FRD. After 30min incubation at room temperature, the luminescence signal was measured using a ViewLux plate reader (PerkinElmer, Shelton, CT).
% is set by controls: 0 for no effect and ±100 for the full control effect; potency is the fitted concentration of half-maximal effect.

Chain of Androgen receptor (Homo sapiens) (P10275 whole entry, looked up): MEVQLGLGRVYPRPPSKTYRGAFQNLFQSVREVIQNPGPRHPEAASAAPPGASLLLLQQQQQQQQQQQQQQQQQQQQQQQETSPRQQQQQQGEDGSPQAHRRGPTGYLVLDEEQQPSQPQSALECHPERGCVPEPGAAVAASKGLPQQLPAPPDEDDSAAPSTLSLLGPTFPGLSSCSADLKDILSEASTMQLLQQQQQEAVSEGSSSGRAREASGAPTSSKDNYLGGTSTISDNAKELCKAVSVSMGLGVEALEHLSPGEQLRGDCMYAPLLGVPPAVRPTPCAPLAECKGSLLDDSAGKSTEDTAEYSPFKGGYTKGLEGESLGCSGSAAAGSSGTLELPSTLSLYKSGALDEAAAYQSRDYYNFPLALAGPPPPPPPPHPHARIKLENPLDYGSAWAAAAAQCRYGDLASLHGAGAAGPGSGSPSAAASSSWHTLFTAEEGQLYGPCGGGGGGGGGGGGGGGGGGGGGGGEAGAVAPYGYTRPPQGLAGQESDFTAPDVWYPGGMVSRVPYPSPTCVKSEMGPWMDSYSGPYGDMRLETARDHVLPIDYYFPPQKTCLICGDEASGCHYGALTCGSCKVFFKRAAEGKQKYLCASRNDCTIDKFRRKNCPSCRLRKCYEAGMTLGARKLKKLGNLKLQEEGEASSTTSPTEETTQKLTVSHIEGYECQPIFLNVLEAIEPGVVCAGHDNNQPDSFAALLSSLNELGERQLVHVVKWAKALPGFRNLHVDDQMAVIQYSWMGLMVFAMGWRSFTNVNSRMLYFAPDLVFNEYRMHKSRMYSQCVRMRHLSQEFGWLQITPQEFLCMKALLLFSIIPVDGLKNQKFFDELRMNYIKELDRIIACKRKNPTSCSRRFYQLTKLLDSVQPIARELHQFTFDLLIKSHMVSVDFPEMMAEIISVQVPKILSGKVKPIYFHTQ

Structure (SMILES) | activation | Potency
O=C1OC(OC(=O)c2cccnc2Nc2cccc(C(F)(F)F)c2)c2ccccc21 (stereo not given) | -3.27% [at 42.5 µM] (inactive) | –
CCCCCCCC(OC)OC | 4.18% [at 42.5 µM] (inactive) | –
CCC(C)c1cc([N+](=O)[O-])cc([N+](=O)[O-])c1OC(=O)OC(C)C (stereo not given) | -9.43% (inactive) | –
CCCN(CCc1cccs1)[C@H]1CCc2c(O)cccc2C1 | -1.88% [at 42.5 µM] (inactive) | –
CC(=O)OC1CCCCC1 | 2.06% (inactive) | –
CCOCOCC | -0.906% (inactive) | –
CN(C)c1ccc(N=NS(=O)(=O)O)cc1 | -11.4% (inactive) | –
CCOB(OCC)OCC | -0.662% (inactive) | –
CCN1CCN(c2cc(-c3ccc(F)cc3)c3c(n2)CCCCCC3)CC1 | -0.375% [at 19 µM] (inactive) | –
OCCCc1cccnc1 | 5.09% (inactive) | –
O=C(O)Cc1ccc(OCCNC[C@H](O)c2ccccc2)cc1 | 0.242% [at 42.5 µM] (inactive) | –
CCN=c1cc2oc3cc(NCC)c(C)cc3c(-c3ccccc3C(=O)OCC)c-2cc1C | – | inactive
Cc1ccc(O)cn1 | -0.457% (inactive) | –
O=C1C=CC(=O)N1c1ccccc1 | -10.2% (inactive) | –
Cc1cnccn1 | 1.46% (inactive) | –
O=C1c2c(O)ccc(O)c2C(=O)c2c(NCCNCCO)ccc(NCCNCCO)c21 | -8.65% [at 42.5 µM] (inactive) | –
CC(=O)C=O | 0.0695% (inactive) | –
CCCC(=O)OCC(COC(=O)CCC)OC(=O)CCC | -2.08% (inactive) | –
O=S(=O)(O)c1cc(S(=O)(=O)O)c2ccc3c(S(=O)(=O)O)cc(S(=O)(=O)O)c4ccc1c2c43 | 3.07% [at 19 µM] (inactive) | –
CO[Si](CCC1CCC2OC2C1)(OC)OC (stereo not given) | -2.16% (inactive) | –

Structure (SMILES) | activation | Potency
Nc1ccc2cc3ccc(N)cc3nc2c1 | – | inactive
CCCCCCCCCCOCC(O)CN (stereo not given) | -7.37% [at 42.5 µM] (inactive) | –
COc1cc(C=C2CCC/C(=C\c3ccc(O)c(OC)c3)C2=O)ccc1O | -5.95% [at 42.5 µM] (inactive) | –
CC(NCCC(c1ccccc1)c1ccccc1)c1ccccc1 (stereo not given) | -9.56% [at 42.5 µM] (inactive) | –
CC1=C(/C=C/C(C)=C/C=C/C(C)=C/C(=O)Nc2ccc(O)cc2)C(C)(C)CCC1 | – | 8.85 µM (active) and inactive
C=CC(C)(CCC=C(C)C)OC(=O)/C=C/c1ccccc1 (stereo not given) | 0.25% (inactive) | –
CCN=C1C=CC(=C(c2ccc(N(CC)CC)cc2)c2ccc(N(CC)CC)cc2)c2ccccc21 | -11.4% (inactive) | –
O=C(O)c1cccc(Cl)n1 | 0.242% (inactive) | –
O=c1cccc[nH]1 | 11.4% (inactive) | –
CCC(C)(C)c1cc(O)c(C(C)(C)CC)cc1O | -10.6% (inactive) | –
Cc1ccc(N)cc1O | 10.5% (inactive) | –
c1cc[nH]c1 | -0.869% (inactive) | –
CCCCCCCCCCCCN(CCO)CCO | -10.1% (inactive) | –
N#CSCSc1nc2ccccc2s1 | 3.07% (inactive) | –
CN(C)CCOC(c1ccccc1)c1ccccc1 (tested in a mixture with another compound) | -2.47% (inactive) | –
COc1cccc(OC)c1O | -0.765% (inactive) | –
Cc1cn[nH]c1 | -0.548% [at 42.5 µM] (inactive) | –
Cc1ccc(CCn2c3c(c4cc(Cl)ccc42)CN(C)CC3)cn1 | -0.0315% [at 42.5 µM] (inactive) | –
CCCCCCCCC(C)=O | -1.98% (inactive) | –
CN1CCN(C2Cc3ccccc3Sc3ccc(Cl)cc32)CC1 (stereo not given) | -6.51% [at 42.5 µM] (inactive) | –
